Assay outcomes (PubChem BioAssay)
Bcl-xL primary: inhibitors of human Bcl-xL, primary screen, biochemical, fluorescence polarization, HTS; Bcl-2-like protein 1 (Homo sapiens), Q07817; inhibition, % at 10.9 µM; GST-Bcl-xL / FITC-Bim BH3 peptide fluorescence polarization; actives 0.7% (n = 320,000);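 active = inhibition above the mean of all tested compounds plus 3 SD, cutoff set per campaign, cut at about 30% in these data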;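 also: inhibitors lower millipolarization by displacing the labeled peptide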
GLD-1 RNA inh: GLD-1/TGE RNA complex disruptors, primary screen, biochemical, fluorescence polarization | Female germline-specific tumor suppressor gld-1 (Caenorhabditis elegans), Q17339 | purified GLD-1 + fluorescein TGE RNA | inhibition, % at 5.96 µM | actives 0.44% (n = 320,000);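 active = percent inhibition above a per-plate cutoff, the plate mean of test compounds plus 3 SD, cut at about 30% in these data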
Target sequence (Q17339 whole entry, looked up): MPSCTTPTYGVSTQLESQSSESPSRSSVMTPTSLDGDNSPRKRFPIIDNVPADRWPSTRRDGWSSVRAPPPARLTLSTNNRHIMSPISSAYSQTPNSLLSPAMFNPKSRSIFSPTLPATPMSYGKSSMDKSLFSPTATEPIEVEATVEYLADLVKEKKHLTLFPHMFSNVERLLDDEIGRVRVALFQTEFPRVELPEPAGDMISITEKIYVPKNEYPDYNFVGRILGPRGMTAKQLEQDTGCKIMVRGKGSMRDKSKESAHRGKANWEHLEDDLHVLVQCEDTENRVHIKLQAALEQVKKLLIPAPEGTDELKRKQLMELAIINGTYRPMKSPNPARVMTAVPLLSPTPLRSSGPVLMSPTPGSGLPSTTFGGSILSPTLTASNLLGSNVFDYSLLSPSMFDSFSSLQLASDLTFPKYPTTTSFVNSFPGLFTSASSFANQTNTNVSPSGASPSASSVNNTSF
MCL1 BIM primary: inhibitors of MCL1 binding to BIM-BH3, primary screen, biochemical, fluorescence polarization | GST-MCL1 / FITC-Bim-BH3 fluorescence polarization | Induced myeloid leukemia cell differentiation protein Mcl-1 (Homo sapiens), Q07820 | inhibition, % at 10.9 µM | actives 0.68% (n = 320,000);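 active = inhibition above the mean inhibition of all tested compounds plus 3 SD, set per campaign, cut at about 40% in these data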;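 also: higher means more loss of mP so more displacement of Bim peptide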
Bim-Mcl-1: inhibitors of Bim peptide binding to Mcl-1, primary screen, biochemical, bead-based flow cytometry, multiplex; Bim peptide-Mcl-1 binding; AID 1009, 2008; actives 0.1% (n = 190,000); inhibition, % at 10 µM; Induced myeloid leukemia cell differentiation protein Mcl-1 (Homo sapiens), Q07820; in the data active = inhibition above about 40%
Mcl1 Bid PPI: Mcl-1/Bid binding inhibitors, primary screen, biochemical, TR-FRET, 1536-well; TR-FRET Mcl-1/Bid-Dy647 peptide binding; inhibition, % at 21.7 µM; actives 0.97% (n = 220,000);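 active = compounds that cut the binding signal by more than half at the single screening dose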;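 also: His-tagged Mcl-1 with europium anti-His antibody binding Bid BH3 peptide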
Mcl1-Noxa inh: Mcl-1/Noxa binding inhibitors, primary screen, biochemical, TR-FRET, 1536-well. actives 1.5% (n = 220,000). TR-FRET Mcl-1/Noxa peptide binding, 2 h. inhibition, % at 21.7 µM. Induced myeloid leukemia cell differentiation protein Mcl-1 (Homo sapiens), Q07820;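 active = compounds that cut the protein-peptide binding signal by more than 50% relative to plate controls in a single-dose test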;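 also: His-tagged Mcl-1 with rhodamine Noxa BH3 peptide and terbium anti-His antibody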
Hits are given with their value; 0 = inactive; - = no result given. Sampled rows, rich in hits. Any-hit rate of the full collection: about 2.3%.

SMILES	Bcl-xL primary	GLD-1 RNA inh	MCL1 BIM primary	Bim-Mcl-1	Mcl1 Bid PPI	Mcl1-Noxa inh
COc1cccc(F)c1C(C[N+](=O)[O-])c1c(N)n(C)c(=O)n(C)c1=O (stereo not drawn)	0	0	0	-	0	0
CCOc1ccc(NC(=O)CSc2nc3ccccc3c(=O)n2CCCC(=O)NCCCN2CCCC2=O)cc1	0	0	0	0	0	0
CN=C(c1ccc(C)cc1)n1c(=S)nc(-c2ccc(C)cc2)n(C)c1=S	0	0	0	0	0	0
COc1ccc(C(=O)N2CCCC(CCC(=O)NCc3ccccc3F)C2)c(OC)n1 (stereo not drawn)	0	0	0	-	-	-
CCOC(=O)CSc1nc(N)c(C(=O)Nc2ccc(N(C)C)cc2)s1	0	0	0	0	0	90
N#CC1=C(N)C(C#N)(C#N)C(c2cccnc2)C2CN(C(=O)OCc3ccccc3)CC=C12 (stereo not drawn)	0	0	0	0	0	0
O=C(NC(Cc1ccccc1)C(=O)Oc1ccc2c(C(F)(F)F)cc(=O)oc2c1)OCc1ccccc1 (stereo not drawn)	41.5	64.6	40.6	0	0	0
CCOC(=O)C1=C(C)OC(N)=C(C#N)C1c1cc(C)sc1C (stereo not drawn)	0	0	0	0	0	0
COc1ccc2cc3c(N)c(C(=O)NCc4ccco4)sc3nc2c1	0	0	0	0	0	63
CCN(CC)c1ccc(NS(=O)(=O)c2ccc(-c3ccc(=O)[nH]n3)o2)c(C)c1	31.8	0	0	-	-	-
CCOC(=O)C1=C(C)OC(N)=C(C#N)C1c1cc2ccccc2nc1N1CCCCC1 (stereo not drawn)	31.2	0	0	0	0	0
CCCCn1c(=NC(=O)c2cccnc2)c(C#N)cc2c(=O)n3cccc(C)c3nc21	46.3	0	47.9	0	0	0
CC(C)(C)NCC(O)COc1ccccc1C(=O)CCc1ccccc1 (stereo not drawn)	0	0	0	0	0	0
N=c1n(Cc2ccccc2)c2ccccc2n1CC(O)COc1ccccc1 (stereo not drawn)	0	0	0	0	64.1	0
CC(=O)Nc1ccc(S(=O)(=O)N2CCC3(CC2)OCCO3)cc1	0	0	0	-	-	-
Cc1ccc(C2C(C#N)=C(N)Oc3c2sc2ccccc32)o1 (stereo not drawn)	0	0	0	0	0	74
COc1ccc(Cn2c(=O)[nH]c3cc(C(=O)NCCCOC(C)C)ccc3c2=O)cc1	0	0	0	0	0	0
O=C(O)CC12CC3CC(C1)CC(n1ncc(NCc4ccc(F)cc4Cl)c(Cl)c1=O)(C3)C2	0	0	0	0	0	0
COc1cc2cccc(OC)c(=O)c2c(O)c1OC	0	0	0	0	0	0
CC1(C)CCCN(C(=O)c2coc(=O)c(Br)c2)C1	-	-	-	0	0	79
CCOC(=O)N1CCN(C(=O)c2cc(COc3ccc(OC)cc3Cl)on2)CC1	0	0	0	-	-	-
NC(=O)c1ccsc1NC(=O)COc1ccccc1	47	0	43	0	0	0
COc1ccc(OC)c(NC(=O)CCN2CCN(C/C=C/c3ccccc3)CC2)c1	0	0	0	-	-	-
OC(COCc1ccc2c(c1)OCO2)CN1CCN(Cc2ccccc2)CC1 (stereo not drawn)	0	0	0	0	52	0
O=C(CSc1ccc2nnc(-c3ccc(F)cc3)n2n1)NCc1ccco1	0	0	0	0	0	62
SMILES	Bcl-xL primary	GLD-1 RNA inh	MCL1 BIM primary	Bim-Mcl-1	Mcl1 Bid PPI	Mcl1-Noxa inh
Cc1cccc(C(=O)NC2=NCCS2)c1	0	0	0	0	0	0
CCOc1cccc(/C=C/c2cc(C(=O)O)c3ccccc3n2)c1OC	0	0	0	-	0	0
CCCCn1c(SCC(=O)NCCOC)nc2ccc(N3CCOCC3)cc2c1=O	0	0	0	0	0	89
N=c1c(C(=O)NCc2ccc3c(c2)OCO3)cc2c(=O)n3ccccc3nc2n1Cc1cccnc1	0	0	0	0	0	74
Cc1cccc(-n2c(C)cc(/C=C3/C(=N)N4C(c5ccccc5)=CSC4=NC3=O)c2C)c1	0	0	0	0	0	0
CCCCC1=CC2=CC(=O)C(C)(OC(=O)CC)C(=O)C2=CN1Cc1ccc(OC)cc1 (stereo not drawn)	0	0	0	-	0	0
NC(=O)/C(=C/c1ccco1)NC(=O)c1ccc(Br)o1	39	0	40	-	-	-
COc1ccc2c(c1)nc(NCCCO)n2Cc1ccccc1	0	0	0	-	0	0
COC(=O)[C@@]1(Cc2ccccc2)[C@H]2c3cc(C(=O)N4CCCC4)n(CCSCCO)c3C[C@H]2CN1C(=O)c1ccccc1	0	0	0	0	0	101
O=C(NCC1CC1)c1cccc2c1C(=O)c1ccc(N3CCCC3)cc1S2(=O)=O	-	44	-	-	-	-
Nc1cccc(Nc2ccccc2)c1	50	0	0	0	0	0
CCC(=O)OC1(C)C(=O)C=C2C=C(CCCCNC(=O)OC(C)(C)C)OC=C2C1=O (stereo not drawn)	0	50.1	0	-	-	-
COc1cc2cc(C#N)c(SCC(=O)Nc3cc(C)on3)nc2cc1OC	0	0	0	-	-	-
CC(/C=N/NC(=O)CSc1nnc(SCc2ccccc2)s1)=C\c1ccco1	0	0	0	0	0	51.5
CCOc1ccc(C(C)=O)cc1N1C(=O)C2C3C=CC(O3)C2C1=O (stereo not drawn)	0	0	0	0	0	62.8
CCN(Cc1ccccc1)c1ccc(/C=N/N2CCOCC2)cc1	0	0	0	0	0	64
Cc1cc(-c2n[nH]c(=S)n2/N=C/c2ccc(Cl)c([N+](=O)[O-])c2)n[nH]1	0	0	0	0	0	0
Cc1ccc(S(=O)(=O)N(C(=O)c2ccncc2)c2ccc(OC(=O)c3ccncc3)c3ccccc23)c(C)c1	0	0	0	0	0	0
O=C1/C(=C\c2cccc([N+](=O)[O-])c2O)SC(=S)N1Cc1ccccc1	0	0	0	-	-	-
CCOc1cc(/C=N/n2c(C)nnc2C)ccc1O	0	0	0	-	0	0
COc1ccc(Cl)cc1-n1c(C)cc(C(=O)O)c1C	0	0	0	0	0	0
COC(=O)c1ccc(CSc2ncnc3sc(C)c(C)c23)o1	0	0	0	0	58.7	0
Nc1ccc2c3c(cccc13)CC2	38.4	0	0	0	0	0
CCOC(=O)[C@H]1[C@H]2COc3ccc(Cl)cc3[C@@H]2N2C(=O)CN(Cc3ccco3)C(=O)[C@@]12C	0	0	0	-	-	-
COc1ccc(-c2csc(Nc3ccc(S(=O)(=O)Nc4cc(C)on4)cc3)n2)cc1C	0	0	0	0	0	51
O=C(NCC1CCCO1)C1CCN(S(=O)(=O)Cc2ccccc2)CC1 (stereo not drawn)	0	151	0	0	0	0
